Screen size: about 2,400 compounds; about 1,500 (62%) were called active. So high a share suggests a set chosen from earlier hits. The list is a sample of the results. Values without a mark were called inactive. Rule as the data show it: active = inhibition above about 22%; inactive = the rest.
The molecules below were run against Melanin-concentrating hormone receptor 1 (Homo sapiens) (UniProt Q99705) (assay: antagonism of human MCHR1 receptor – cell-based, fluorescence, counter-screen for GPR7 antagonist project (AID 2148;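 also: 0% = vehicle with agonist and 100% = vehicle without agonist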)). Conditions: MCHR1-expressing cells, fluorescence antagonist assay; at 4.4 µM; hits give high values.
In the case of `O=C(COc1ccc(S(=O)(=O)Nc2cccc(C(F)(F)F)c2)cc1)N1CCOCC1`, the inhibition is reported as 28% (active). In the case of `Cc1cc(Cl)ccc1OCCCC(=O)Nc1cccc(-n2cnnn2)c1`, the inhibition is reported as 45.7% (active). With `OC(CNCC1CCCO1)Cn1c2ccc(Br)cc2c2cc(Br)ccc21` (stereo not given) the inhibition was 81.1% (active). `Nc1nnc(SCC(=O)Nc2ccc3nc(SCC(=O)Nc4ccccc4)sc3c2)s1` was tested, and the inhibition was 81.6% (active). For `CN(C)CCCN(C(=O)c1ccc(S(=O)(=O)N2CCCCCC2)cc1)c1nc2ccc(Br)cc2s1`, the inhibition was 71.8% (active). `CCN1/C(=C\c2ccc3ccccc3[n+]2CC)Sc2cc(C)ccc21` was tested, and the inhibition was 42.9% (active). With `CCOc1ccc(Cn2nnc(C(=O)NCc3ccccc3)c2N)cc1` the inhibition was 51.5% (active). `CCOc1ncccc1C(=O)NCCc1ccc(OC)cc1` showed an inhibition of 13.4%. For `CCC(C)c1ccccc1NC(=O)CN(C)CC(=O)Nc1ccccc1SC` (stereo not given), the inhibition was 24.8% (active). For `O=S(=O)(c1ccc(OCC(O)CN2CCN(c3ccccc3Cl)CC2)cc1)N1CCOCC1` (stereo not given), the inhibition was 38.9% (active). In the case of `COc1ccc(OC)c(C(c2nnnn2C(C)(C)C)N2CCc3ccccc3C2)c1` (stereo not given), the inhibition is reported as 47.3% (active). With `CC(NCc1ccccc1OC1CCCC1)c1ccccc1` (stereo not given) the inhibition was 33% (active). In the case of `CN(c1ccccc1)S(=O)(=O)c1ccc(C(=O)NCCc2ccccc2)cc1`, the inhibition is reported as 11.5%. In the case of `COCCCNC(=S)N1CCN(c2nc(-c3cccc(OC)c3)cs2)CC1`, the inhibition is reported as 51.1% (active). `COc1ccc(C)cc1NC(=O)NCCCCc1ccccc1` was tested, and the inhibition was 22.6% (active). `CS(=O)(=O)N(CC(O)Cn1c2ccccc2c2ccccc21)c1cccc2ccccc12` (stereo not given) was tested, and the inhibition was 41.7% (active). `Cc1ccc2nc(C)c3c(c2c1)N(c1ccccc1)CC3` was tested, and the inhibition was 22.2% (active). In the case of `O=C(Nc1ccc2ccccc2c1)Nc1ccc2snnc2c1`, the inhibition is reported as 61.5% (active). In the case of `CC1CN(C(=O)CCC(=O)NCCCN2CCC(Cc3ccccc3)CC2)c2cc(Cl)ccc2O1` (stereo not given), the inhibition is reported as 49.6% (active). In the case of `O=C(Nc1nc(-c2ccc3c(c2)OCO3)cs1)c1ccncc1`, the inhibition is reported as 67.8% (active). With `CCc1c(C)nc2c(-c3ccccc3)c(C)nn2c1Nc1ccc(NC(C)=O)cc1` the inhibition was 24.5% (active). With `Cc1c(CCO)c(=O)n(-c2ccccc2)n1S(=O)(=O)c1ccc(F)cc1` the inhibition was -12.3%. Molecule `COc1ccccc1CNC(=O)COc1ccc(C)nc1[N+](=O)[O-]` has an inhibition of -4%. In the case of `Cc1ccc2[nH]cc(CCNC(=O)c3ccc([N+](=O)[O-])cc3)c2c1`, the inhibition is reported as 49% (active). Molecule `CCn1c2ccc(F)cc2c2nnc(SCCN3CCOCC3)nc21` has an inhibition of -2.62%.

Reference: PubChem BioAssay AID2148 (The Scripps Research Institute Molecular Screening Center, 2009)
